# High-throughput results as filed in PubChem BioAssay.
# This is a sample that favours compounds with a hit; in the whole collection about 6.9% have one here.
# MCF10A rereplic – A quantitative high throughput screen for small molecules that induce DNA re-replication in MCF 10a normal breast cells. 2.9% of 350,000 active. Potency, µM (titrated, usually from 46.1 µM), for inactives: at the top dose activity, positive = re-replication, usual class: activators. MCF 10A DNA re-replication, Hoechst nuclear intensity, 48 h; note: potency is the fitted concentration of half-maximal effect; % of control where 0% means no effect; nearly all actives have a fitted effect of over 50% in size
# KB-V1 cytotox – qHTS assay for MDR1-selective chemotherapeutics: Primary screen using the drug-selected MDR subline cells KB-V1 | KB-V1 MDR cells viability, CellTiter-Glo, 72 h | Potency, µM (series often up to 46.1 µM), actives largely listed as cytotoxic | 3.4% of 400,000 active | AID 1347076, 2019; note: potency is the fitted concentration of half-maximal effect; % is set by controls: 0 for no effect and ±100 for the full control effect; nearly all actives have a fitted effect of over 60% in size
#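 Potencies derive from concentration-effect curves fitted to normalized luminescence (CellTiter-Glo) of KB-V1 cells treated for 72 h at 37 degrees C in phenol-red-free DMEM containing 10% FBS.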
# Giardia killer – Small Molecules that selectively kill Giardia lamblia: qHTS; Giardia lamblia trophozoite viability; activity change, % at 7.66 µM, hits read low; 0.15% of 340,000 active; AID 540267, 2011; in the data active = activity change below about -80%; inconclusive = between about -30% and that limit;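 note: parasites exposed to compound for two days anaerobically before the ATP read; % is set by controls: 0 for no effect and ±100 for the full control effect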
#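 Anaerobic 48 hrs incubation at 37 deg C of 100 trophozoites/well with test compounds; ATPLite 1-Step luminescence, 15-30 min RT, reports cellular ATP as viability.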
# ASM inhibitor – Inhibitors of Secretory Acid Sphingomyelinase (S-ASM): qHTS | Sphingomyelin phosphodiesterase (Homo sapiens), P17405 | placental ASM, HMU-PC fluorogenic substrate, 60 min | Potency, µM (doses to about 57.5 µM), inactives show at the highest dose activity change, negative = inhibition, hits mostly inhibitors | 0.006% of 340,000 active | AID 504937, 2011; note: potency is the fitted concentration of half-maximal effect
# Target sequence (P17405 47-631 limits assumed): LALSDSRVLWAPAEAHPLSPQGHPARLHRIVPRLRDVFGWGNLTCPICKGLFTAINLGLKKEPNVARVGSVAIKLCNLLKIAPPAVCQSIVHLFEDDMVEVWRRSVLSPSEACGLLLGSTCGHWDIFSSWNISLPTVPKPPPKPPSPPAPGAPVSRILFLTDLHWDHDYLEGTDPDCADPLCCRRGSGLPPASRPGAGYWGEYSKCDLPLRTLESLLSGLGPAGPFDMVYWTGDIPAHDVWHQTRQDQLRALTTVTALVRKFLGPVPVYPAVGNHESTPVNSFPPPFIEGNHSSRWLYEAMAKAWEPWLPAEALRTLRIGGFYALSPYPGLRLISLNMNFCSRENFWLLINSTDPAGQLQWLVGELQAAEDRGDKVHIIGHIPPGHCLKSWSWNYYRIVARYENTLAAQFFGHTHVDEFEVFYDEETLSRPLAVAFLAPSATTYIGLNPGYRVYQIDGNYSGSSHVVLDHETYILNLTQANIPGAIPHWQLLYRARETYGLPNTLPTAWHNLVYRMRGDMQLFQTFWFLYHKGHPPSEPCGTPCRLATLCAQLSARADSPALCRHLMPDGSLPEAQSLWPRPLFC
#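 Human placenta-derived ASM enzyme was preincubated with compound for 10 minutes at room temperature, then given fluorogenic substrate HMU-PC0 (9 uM final) for 60 minutes at 37 °C; a pH 10 stop preceded fluorescence reading at Ex 386/Em 447 nm.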
# SW480 rerep – A quantitative high throughput screen for small molecules that induce DNA re-replication in SW480 colon adenocarcinoma cells. SW480 DNA re-replication, Hoechst DNA content imaging, 48 h. Potency, µM (highest dose often 46.1 µM), for inactives: at the top dose re-replication activation, usual class: activators. 1.8% of 340,000 active; note: potency is the fitted concentration of half-maximal effect; % of control where 0% means no effect; nearly all actives have a fitted effect of over 55% in size
#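 First, 250 cells per well were seeded. Next, compound or vehicle (23 nL) was pinned in, plates sat 48 hr at 37 C. Finally Hoechst was added for 40 min before fluorescence scanning.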
# KB-3-1 tox – qHTS assay for MDR1-selective chemotherapeutics: Primary screen using the parental adenocarcinoma cell KB-3-1. KB-3-1 viability, CellTiter-Glo ATP luminescence, 72 h. 1.4% of 400,000 active. Potency, µM (doses to about 46.1 µM), most hits filed as cytotoxic. AID 1347075, 2019; note: potency is the fitted concentration of half-maximal effect; % is set by controls: 0 for no effect and ±100 for the full control effect; nearly all actives have a fitted effect of over 60% in size
#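 Cytotoxicity in the drug-sensitive parental line KB-3-1 was scored as loss of CellTiter-Glo luminescence following 72 h incubation with compound. Values come from curve fitting of normalized concentration-response data.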
# The depositor's hits bear a star; i = inactive; u = inconclusive; x = no result given; ! = not active in a repeat. Unless noted, calls come from the whole dose curve; as a rule, active = well fitted curve in the direction sought with a large enough effect; inconclusive = small, poorly fitted or top-dose-only effect, or another doubt; inactive = no such curve, though single readings can be large; an effect the other way counts as inactive or inconclusive.
SMILES,MCF10A rereplic,KB-V1 cytotox,Giardia killer,ASM inhibitor,SW480 rerep,KB-3-1 tox
CCCCC(O)(c1ccc(CC)cc1)C(CN1CCOCC1)c1ccccc1 (centres undefined),u,i,-5,2%,u,16µM*
COc1ccc(C(=O)NCCS(=O)(=O)NCc2ccccc2)cc1,4%,i,8,x,-112%,i
COc1cc(OC)c(NC(=O)c2cn(C3CCCC3)c(=O)c3c2c2ccccc2n3C)cc1Cl,x,i,x,x,x,i
CC(C)=CCc1c(O)cc(O)c2c(=O)c3c(CC=C(C)C)c(O)ccc3oc12,u,u,-2,-29%,u,u
O=C(CCCCCN1C(=O)CCC1=O)Nc1ccc(Cl)c(C(F)(F)F)c1,3%,16µM*,4,-1%,-1%,i
Cc1ccc(-c2nnc(CSc3nnc(COc4ccccc4)n3-c3ccccc3)o2)cc1,12µM*,i,-4,-12%,12%,i
C=C1OC(CO)(n2cnc3c(N)ncnc32)C(O)C1O (centres undefined),x,i,4,x,x,i
COc1ccc(-c2ccc(NS(=O)(=O)c3cc(C)c(C)cc3C)cc2)nn1,x,i,x,x,x,i
Cn1c(SCC(=O)NCc2ccco2)nnc1-c1ccc(NC(=O)c2ccccc2)cc1,x,i,x,x,x,i
COc1ccccc1-n1cc2c([N+](=O)[O-])cc([N+](=O)[O-])cc2n1,2%,i,-85*,-1%,-6%,i
O=C1N=C(N2CCCCC2)S/C1=C\c1ccccc1F,-3%,i,-5,-2%,-4%,i
COc1ccc2[nH]c(-c3ccc(C)cc3)cc(=O)c2c1,u,u,u,-1%,u,9.2µM*
CCOC(=O)N1CCN(c2ncc3c(n2)CC(c2ccc(Cl)cc2)CC3=O)CC1 (centres undefined),x,16µM*,x,x,x,i
COc1ccc(/C=C/c2nc(-c3ccccc3O)n(-c3ccccc3)n2)cc1OC,x,i,x,x,x,i
COC(=O)C1=C(C)N(Cc2ccccc2)C(=NCc2cccc(Cl)c2)N[C@H]1c1cccc(F)c1,u,21µM*,13,-13%,u,u
Nc1nonc1C(=O)NCCNS(=O)(=O)c1ccc(Br)cc1,18µM*,i,-9,1%,5%,i
Oc1c(Cl)cc(Cl)cc1/C=N/NC(=S)NC1CC2C=CC1C2 (centres undefined),7.3µM*,i,2,i,18µM*,u
COc1ccc(COCC(O)CN2CCN(S(=O)(=O)c3c(F)cccc3F)CC2)cc1OC (centres undefined),10%,13µM*,-14,2%,u,i
COc1ccc2c(Sc3ccccc3)c(C(=O)NCC(C)c3ccccc3)[nH]c2c1 (centres undefined),x,i,x,x,x,i
Cc1cccc(-n2ncc3c(N)ncnc32)c1,-2%,8.2µM*,-4,-2%,1%,u
O=C(N/N=C/c1ccc(N2CCCCC2)o1)c1ccccc1[N+](=O)[O-],5.8µM*,i,17,0%,7.3µM*,i
COCCc1nn2c(=O)cc(COC(=O)COc3ccccc3C)nc2s1,x,i,x,x,x,i
CC(C)(C)OC(=O)NCC(=O)NCC(=O)OCc1ccccc1,0%,i,u,-2%,-1%,i
O=C1C=C(NCc2ccncc2)CC(c2ccccc2)C1 (centres undefined),3%,i,7,15%,0%,i
COc1ccc(/C=N\NC(=O)c2c(C)nc3ccc(Br)cn23)cc1,u,u,6,-2%,2.3µM*,u
SMILES,MCF10A rereplic,KB-V1 cytotox,Giardia killer,ASM inhibitor,SW480 rerep,KB-3-1 tox
CCNC(=O)c1cnc2c(-c3ccccc3)c(C)nn2c1C,x,i,x,x,x,i
O=C(CCn1cnc2ccccc21)N/N=C/c1ccccc1O,u,i,-2,490%,8.2µM*,u
CCOc1ccc(-c2cc(C(=O)OC)nc3c2c(=O)n(C)c(=O)n3C)cc1,23µM*,i,u,116%,u,i
COc1ccc(NC(=O)N2CCCC(c3nc(-c4ccc(C(C)C)cc4)no3)C2)cc1 (centres undefined),u,8.2µM*,10,15%,8%,u
CCOc1ccccc1CNC(=O)C1CCCN(c2ncnc3onc(-c4ccc(F)cc4)c23)C1 (centres undefined),x,i,x,x,x,i
O=C(CCC(=O)Nc1ccc(F)cc1)N/N=C/c1cc([N+](=O)[O-])ccc1O,17%,i,3,-2%,u,i
Cc1ccccc1OCC(=O)N1N=C(c2cccnc2)CC1(O)C(F)(F)F (centres undefined),-11%,21µM*,-17,-3%,-6%,i
Cc1ccc(C(=O)Nc2nnc(CC(=O)N/N=C/c3ccncc3)s2)cc1,0%,i,-19,4%,21µM*,i
CC(C(=O)c1ccccc1)[n+]1ccc(Cl)c2ccc(Cl)cc21 (centres undefined),x,i,x,x,x,i
COc1ccc(C2c3c(oc4ccc(F)cc4c3=O)C(=O)N2Cc2ccc3c(c2)OCO3)cc1 (centres undefined),x,i,x,x,x,i
COc1ccc(C2C(C(=O)Nc3cccc(OC)c3)c3ccccc3C(=O)N2C)cc1 (centres undefined),5%,u,2,-2%,-11%,i
COc1ccc(OCC(=O)Nc2ccc(OC)c(S(=O)(=O)N3CCCCC3)c2)cc1,u,i,-4,-3%,16µM*,21µM*
CCOc1ccc(CNC(=O)C2CCN(S(=O)(=O)N3CCC(C)CC3)CC2)cc1OC,x,i,x,x,x,i
CSc1ccc(/C=C/c2nc3ccccc3n2S(=O)(=O)c2cccc(Cl)c2)cc1,x,i,x,x,x,15µM*
CCOc1ccccc1Nc1nnc(-c2cc3cc(OC)ccc3oc2=O)s1,x,u,x,x,x,i
CC(C)(C)c1ccc(/C=C2\Oc3cc(O)ccc3C2=O)cc1,21µM*,i,-7,60%,21µM*,16µM*
O=C(NCCSCc1cccc(Cl)c1)C1CCN(S(=O)(=O)Cc2ccccc2)CC1,x,i,x,x,x,i
CC(Oc1ccc(F)cc1)C(=O)Nc1ccc(N2CCOCC2)cc1N1CCOCC1 (centres undefined),-13%,i,1,0%,-27%,i
O=C(Oc1cccc2cccnc12)c1ccco1,u,u,-9,2%,u,u
O=C(Nc1c(C(=O)NCc2ccco2)cnn1-c1ccccc1)c1cccc(F)c1,0%,9.2µM*,-10,-1%,-2%,i
CC(C)[Si]1(C(C)C)OCC2OC(n3cnc4c(N)ncnc43)C(N)C2O[Si](C(C)C)(C(C)C)O1 (centres undefined),13µM*,i,-19,u,u,i
